Laboratory results taken from the supplement of paper PMC10338343.
± gives the standard deviation.

The sequences below were run on EfPiwi piRISC loaded with L1MC piRNA (26 nt) (assay: pre-steady-state target cleavage rate (min^-1); auxiliary factor: none (no Gtsf1); guide: L1MC piRNA 5'p-UAACUAAAUACUAUGCAAGCUGUAGG; higher = faster piRNA-guided slicing of the target).
In short: (§1)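 The pre-steady-state cleavage rate was calculated from a burst-and-steady-state fit. Data came from Cleave-'n-Seq, in which […] transcribed, DNA-blocked target RNA library was mixed with 1 nM active affinity-purified piRISC carrying one synthetic guide, with or without 500 nM GTSF1 partner protein, in HEPES–potassium acetate buffer at 33 °C for 0–8 or 0–960 min. Uncleaved targets were sequenced and normalised to depth and to weakly complementary targets, three trials were pooled, and k3 was capped at 0.0001 min^-1.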

UCCUGGAUGUCGAACGAGUAGUAUUUAGUUA and UCCUGCUAGAGCUUGCAUAGUAUUUAGAAA cannot be ordered by “pre-steady-state target cleavage rate” value: less than 0.0001 for the first, less than 0.0001 for the second.

First: UCCUGGAUGUCGAUGCAUCGUAUUUAGUUA
Second: UCCUGGAUCAGCUUGCAUAGUAUGUAGUUA
The “pre-steady-state target cleavage rate” value of the first is lower: less than 0.0001 for the first, 0.0179 ± 0.0092 for the second.

UCCUGGAUCAGCAACCAUAGUAUUUUCAAA and UCCUGGAAGUGCUUGCAUAGUAUUUAGAAA cannot be ordered by “pre-steady-state target cleavage rate” value: less than 0.0001 for the first, less than 0.0001 for the second.

Each sequence was assayed on EfPiwi piRISC loaded with L1MC piRNA (26 nt) (assay: pre-steady-state target cleavage rate (min^-1); auxiliary factor: 500 nM Ephydatia muelleri Gtsf1; guide: L1MC piRNA 5'p-UAACUAAAUACUAUGCAAGCUGUAGG; MIWI and MILI are mouse PIWI proteins and EfPiwi is from a freshwater sponge; tags in brackets are library labels; higher = faster piRNA-guided slicing of the target).
In short: as §1

First: UCCUGGAUCAGCUUGCAUAGUACUUUAGUUA
Second: UCCUGCUACAGGUUGCAUAGUAUUUACAAA
The “pre-steady-state target cleavage rate” value of the first is higher: 0.00735 ± 0.0023 for the first, 0.00244 ± 0.0017 for the second.

Going from UCCUGGAUCAGCUUGCAUAGUAUUAUAGUUA to UCCUGGGACAGCUUGCAUAGUAUUUAGUUA, the “pre-steady-state target cleavage rate” value falls from 0.0796 ± 0.024 to 0.0163 ± 0.0059.

First: UCCUGGAUGUCGAACGUAUGUCUUUAGUUA
Second: UCCUGGAUCAGCUUGCAUAGCAUUUAGUUA
The “pre-steady-state target cleavage rate” value of the first is lower: less than 0.0001 for the first, 0.00774 ± 0.0021 for the second.

First: UCCUGGAUGUGCUUGCAUAGUCUUUAGUUA
Second: UCCUGGUGACAGCUUGCAUAGUAUUUAGUUA
The “pre-steady-state target cleavage rate” value of the first is lower: 0.00922 ± 0.0036 for the first, 0.0328 ± 0.01 for the second.

Compared with UCCUCCUACACCUUCCAUAGUAUUUAGUUA, UCCUGGAUCAGCUUGCAUAGUAUUUACGUUA is higher in “pre-steady-state target cleavage rate” value: 0.00329 ± 0.0018 for the first, 0.0133 ± 0.0044 for the second.

First: UCCUGGAUCAGCUUGCAUAUUAUUUAGUUA
Second: UCCUGGAUCAGCUUGCAUAGUAGUUUAGUUA
The “pre-steady-state target cleavage rate” value of the first is higher: 0.0367 ± 0.011 for the first, 0.0107 ± 0.0033 for the second.

Compared with UCCUGCUAGAGCUUGCAUAGUAUUUAGAAA, UCCUGGAUCAGCUUGCAUAGUAUGUAGUUA is higher in “pre-steady-state target cleavage rate” value: 0.00419 ± 0.0022 for the first, 0.0171 ± 0.0042 for the second.

For UCCUGGAAGUGCUUGCAUAGUAUUUAGAAA, the “pre-steady-state target cleavage rate” value was 0.00379 ± 0.0018.
